The supplement of paper PMC10681739

Molecular target: T1, ETS1 (UniProt P14921)
T1 sequence: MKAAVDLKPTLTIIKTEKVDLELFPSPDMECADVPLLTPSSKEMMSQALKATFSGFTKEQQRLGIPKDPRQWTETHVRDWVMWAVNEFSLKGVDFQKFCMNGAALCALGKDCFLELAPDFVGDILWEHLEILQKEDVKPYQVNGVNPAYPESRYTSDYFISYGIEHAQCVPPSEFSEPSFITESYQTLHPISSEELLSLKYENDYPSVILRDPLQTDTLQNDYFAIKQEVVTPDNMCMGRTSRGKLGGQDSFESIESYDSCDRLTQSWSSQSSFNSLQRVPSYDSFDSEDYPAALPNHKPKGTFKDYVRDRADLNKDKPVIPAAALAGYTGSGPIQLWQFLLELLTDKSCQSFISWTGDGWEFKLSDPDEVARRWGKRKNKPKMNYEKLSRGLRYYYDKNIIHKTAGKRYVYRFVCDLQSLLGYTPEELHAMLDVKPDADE
Assay: ETS1 binding intensity (PBM fluorescence), ETS1 alone (arbitrary fluorescence units); higher = stronger binding
Details: ETS1 concentration 1 nM; RUNX1 concentration 0 nM
Method: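 Cooperative genomic-context PBM: 36-bp genomic probes with neighbouring ETS1 and RUNX1 sites, double-stranded on Agilent 4x180k arrays. Full-length recombinant human ETS1 (1 nM) was incubated alone or with RUNX1 (25 nM) and detected with anti-ETS1 antibody plus Alexa488 secondary. Value is the median fluorescence intensity over 4 replicate spots; the ETS1+RUNX1 data were normalised to the ETS1-only data using probes without RUNX1 sites. The 36-bp variable region sits on the array probe with constant linker/primer flanks that are not printed.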

| Sequence | ETS1 binding intensity |
| --- | --- |
| TTTCTGACTTCCTGTGTGCTTCAGAAACCTCAATGA | 2020 |
| CTCACCCCTGGAGGATGTGGGTTTCCAGGCTGACAG | 836 |
| CCCCTCGCCCTTCCGCATTGCGGGTTACTTCGGTTG | 521 |
| CTACAAACGGCTTCCTCCTGCCTAACCACAACCTCA | 455 |
| GAGGAAGAGTCTTCCTGTAACCACTAGAGGGCGCTG | 592 |
| TTCTGCTACATCCTGCCCACTCCCTGTGGCTTCCAC | 1090 |
| GGCTTCCGCCTGCCGAGCGGCCCCGGACCGCAGGCC | 343 |
| ATCAGTCAACTTCCCCCACTCCCTCCCACAAAGAAA | 1010 |
| GCTGAGGCCGGAAGAGGGTGGGGCCGCGGTGGCTAG | 2170 |
| CTGGAGAGGATGTGGCCCCAGTGTGGTTCTGTAACT | 610 |
| CCATGCGCTGCTTCCTTCCACTTACCGCCCTCGCAC | 523 |
| TGGGGAGCAGGAAGCTGGGGGCGGTTGTGGAGGGAC | 1130 |
| TCTGATGTGCCTTCTTCCTGACCACAGCAACTACTA | 392 |
| CGCCGGACGTAGTGACGTAGCGCGCAGCCGCAGCGG | 442 |
| CCTCCTCCAGACCATCCTGGAAACCACTGCCGTTCT | 561 |
| GGATGAACAGGAAGCTAAAGTAAATACCACAGTGAC | 1710 |
| TCCAGCCCCACCGGAAGTGGATGTGGTTAATCTAGT | 28800 |
| ACAGGAAATGACATCAGAATCTCCAAACCACAACCA | 1030 |
| CAAAGGGGAACGAGGAAACCGCCAGGGGCGGGGCGG | 485 |
| GAGCGGAAACCCGAGAGTCAGTTCAACCACAGCCAC | 592 |

| Sequence | ETS1 binding intensity |
| --- | --- |
| CCTCTCAACAGCATTTCCTGGTGGTCAGATATCTGA | 580 |
| TCCTCCGTTTCCGTAGTTCCGAGTTGCGGTTTCTCC | 487 |
| ATAGTCACCGTTCCGGCCCTCCTCCACCGCACTTCT | 445 |
| GTCCTCCACTATTGTTTCCGGCCGCAGCAGAGGCGG | 1870 |
| CACCTCCTACTTCCCCCCGCTGATAACCACCAACCC | 1700 |
| CTGCGTCCCGGAAGGAGCGAGCTTGCGGAGCGTGAA | 710 |
| GCGCACGCGCGTTGTTTCCGCGGTAGTCAGGGCAGT | 477 |
| CAGCTCCGACTTCCGGGTGCGGTACGGCGAAGCAGA | 1320 |
| CGAGCAGGAAGTGGCAAGATTTGATAGGCGGTCAGG | 1970 |
| CACTTCCTCTGTGACTGCAGGTTTCCAACCACAAGC | 601 |
| GCCGCTGGGTAGGCGGAAGTAGCCGCAGGCATGGCA | 5590 |
| GCTTCTTCCGGCCGGGCCGAGAGGTGGTTACATTCG | 683 |
| CTCACAACTCGCGTCCGGCGGAGACCACAATTCCCG | 412 |
| AGCTAGGACAGGATGTGAAAACCACACTGACAAAGT | 2620 |
| AGAGTCTTTTTTCCTGAGCGTTTGCGGTTTTGACTT | 430 |
| ACCCCAGGTACCGGAAGACCACAATTCCCAGGAGTC | 2220 |
| AGCGACAGCGGATGCTCTCTGGCCGCAACATTCTTT | 880 |
| AGGCCCCGCCCCTTCCGCCCACAGAGCCCGCCACTT | 779 |
| CCGGCAGGAAGTTAGCATGGGCGGACCACACGGGGG | 1400 |
| AGCTGCTGTTTTCCGGCTGCGGCACTGGATGAAGGA | 498 |
